# Source: PubChem BioAssay (NCATS)
# Inconclusive results are not listed. The source made the active and inactive calls. Calls come from the whole dose curve; as a rule, active = well fitted curve in either direction with a large enough effect (not every such curve was filed as active); inconclusive = small, poorly fitted or top-dose-only effect, or another doubt; inactive = flat fitted curve, though single readings scatter. Where a SMILES comes first, the peptide text is derived from it.
# Test: Stat Signaling Pathway (AID 446)
# Settings: ME-180 (cervical carcinoma) SIE beta-lactamase reporter, IL-6 stimulated, 5 h; series mostly up to 17.2 µM
# Protocol: NCGC Assay Overview: The IL-6/STAT signaling pathway was assayed in ME-180 cervical carcinoma cells by a beta-lactamase reporter gene controlled by a STAT Inducible Element (SIE). This reporter is induced by IL-6 at 40 pM AC50 and inhibited by the pan JAK inhibitor, 2-(1,1-Dimethylethyl)-9-fluoro-3,6-dihydro-7H-benz[h]-imidaz[4,5-f]isoquinolin-7-one, at approximately 10 nM AC50. Plated cells were incubated overnight and on the following day, stimulated with 40 pM IL-6 for 5 hrs. The assay was screened at the AC50 of IL-6 activation to identify both inhibitors and activators of IL-6/STAT signaling.
# NCGC Assay Protocol Summary: Cells were trypsinized, washed in assay medium (AM, OPTI MEM with 0.5% fetal bovine serum, 0.1 mM nonessential amino acids, 1 mM sodium pyruvate, 10mM HEPES pH 7.3, 100U/ml penicillin, and 100 ug/ml streptomycin) and suspended at 6 x 10e5/ml in AM. Approximately […] cells in 5 uL/well was dispensed into 1536 well plates and the cells were incubated overnight at 37 C. 23 nL of compound were delivered by a pin tool and 1 uL of IL-6 (40 pM final concentration in AM) was added. After centrifugation at 1000 rpm for less than a minute, plates were incubated at 37C for 5 hrs. One uL of detector mix (LiveBLAzerTM, Invitrogen) was added, the plates incubated at room temperature for 2.5 hrs, and fluorescence intensity at 460 and 530 nm emission was measured at 405 nm excitation by an Envision (Perkin Elmer) or Safire II (Tecan). Data were normalized by GeneData to the controls for AC90 stimulation (300 pM IL-6) and to AC90 inhibition (125 nM Jak inhibitor, 40 pM IL-6 in AM).
row,Structure (SMILES),outcome
1,COc1ccc2c(c1)c(C(=O)O)c(C)n2CC(C)C,inactive
2,Cc1ccc2c(c1)[C@@H]1CN(C)CC[C@@H]1N2C(=O)Nc1cccc(C(F)(F)F)c1,inactive
3,CCOC(C(=O)OCC(O)CN(CC)CC)(c1ccccc1)c1ccccc1 (stereo not given),inactive
4,CCOC(=O)C1=C(C)OC(N)=C(C(=O)OCC)[C@@]12C(=O)N(CC(N)=O)c1ccccc12,inactive
5,O=c1[nH]c(=O)n(CCc2ccccc2)c(O)c1C=NCCCn1ccnc1,inactive
6,CCn1c(O)c(C(=O)CC2NCCc3ccccc32)c(=O)n(CC)c1=S (stereo not given),inactive
7,CCN(CC)C(=O)N[C@H]1C[C@H]2c3cccc4[nH]cc(c34)C[C@@H]2N(C)C1,inactive
8,COc1ccc2[nH]c3c(c2c1)CCN=C3C,inactive
9,OCCOCC#CCN1CCOCC1,inactive
10,C=CCn1c(O)c(C=NCCN(C)C)c(=O)[nH]c1=O,inactive
11,Cn1c(O)c(C=NCCCNC2CCCCC2)c(=O)n(C)c1=O,inactive
12,CC(=O)OC1N=C(c2ccccc2)c2ccccc2NC1=O (stereo not given),inactive
13,Cc1c(N=Cc2c(O)n(CCc3ccccc3)c(=O)[nH]c2=O)c(=O)n(-c2ccccc2)n1C,inactive
14,O=c1[nH]c(=O)n(-c2cccc(Cl)c2)c(O)c1C=NCCN1CCCCC1,inactive
15,COc1ccc(C2SCC(=O)Nc3c2c(=O)[nH]n3C2CCCCCC2)cc1 (stereo not given),inactive
16,C[C@@H]1O[C@@H](O[C@H]2C[C@@H](O)[C@]3(CO)[C@@H]4[C@@H](O)C[C@]5(C)[C@H]([C@@H]6COC(=O)C6)CC[C@@]5(O)[C@H]4CC[C@@]3(O)C2)[C@H](O)[C@H](O)[C@@H]1O,inactive
17,CC1(c2ccccc2)NCCN2C(=O)CSC21 (stereo not given),inactive
18,COc1ccc2c(c1OC)C(=O)OC2c1c(O)n(C2CCCCC2)c(=O)[nH]c1=O (stereo not given),inactive
19,O=c1[nH]c(=O)n(Cc2ccco2)c(O)c1C=NCCCn1ccnc1,inactive
20,CCOc1ccccc1-n1c(O)c(C=Nc2ccc(N(CC)CC)cc2)c(=O)[nH]c1=O,inactive

row,Structure (SMILES),outcome
1,CC1CN=C(Nc2ccc(N(C)C)cc2)S1 (stereo not given),inactive
2,COc1ccc(Cn2c(O)c(C=NCCN3CCOCC3)c(=O)[nH]c2=O)cc1,inactive
3,CC(C)(O)[C@H]1[C@H]2OC(=O)[C@@H]1[C@]1(O)C[C@H]3O[C@]34C(=O)O[C@H]2[C@]14C (tested in a mixture with another compound),inactive
4,CN1CCc2nc(SCC(=O)OC(C)(C)C)c(C#N)cc2C1,inactive
5,COc1cccc(-n2c(O)c(C=NCCN3CCOCC3)c(=O)[nH]c2=O)c1,inactive
6,CC(C)(C)c1ccc(O)c(C[N+](C)(C)C)c1,inactive
7,CC(=O)C1(c2ccccc2)CCNCC1,inactive
8,OC(c1ccc(F)cc1)C(c1ccccc1)N1CCOCC1 (stereo not given),inactive
9,C=CCN1CCc2cccc3c2[C@@H]1Cc1ccc(O)c(O)c1-3,inactive
10,CC(C)C[C@H](NC(=O)[C@@H]1CCCN1C(=O)[C@@H](N)Cc1ccc(O)cc1)C(=O)NCC(N)=O (H-YPLG-NH2),inactive
11,O=C(c1ccco1)C12CN3CN(CN(C3)C1)C2,inactive
12,COc1ccc(Cn2c(O)c(C=NCCCn3ccnc3)c(=O)[nH]c2=O)cc1,inactive
13,O=c1[nH]c(=O)n(Cc2ccccc2)c(O)c1C=NCCN1CCNCC1,inactive
14,COc1ccc(C(=O)CC2C(=O)N(C)C(=O)N(C)C2=O)cc1,inactive
15,O=P(c1ccccc1)(c1ccccc1)N1CCCCC1,inactive
16,C=CCOC(=O)C1=C(C)OC(N)=C(C#N)[C@@]12C(=O)N(CC(N)=O)c1ccccc12,inactive
17,CC1(C)CC(=O)C(C=NCCN2CCN(C(=O)Cc3ccc(F)cc3)CC2)=C(O)C1,inactive
18,Cc1c(N=Cc2c(O)n(Cc3ccco3)c(=O)[nH]c2=O)c(=O)n(-c2ccccc2)n1C,inactive
19,C[C@H]1CCC/C=C/C2C[C@H](O)CC2[C@H](O)/C=C/C(=O)O1 (stereo not given in full),inactive
20,CCCCCCn1c(O)c(C(C)=NC)c(=O)[nH]c1=O,inactive
